# Assay outcomes from PubChem.
# PfHsp40 yeast: rescue of yeast from PfHsp40 toxicity, primary screen, S. cerevisiae, ATP luminescence. S. cerevisiae expressing PfHsp40, growth rescue. growth rescue, % at 12.5 µM. 340,000 compounds, 0.68% hits. AID 504582, 2011; in the data active = growth rescue above about 28%, passing the limit was not always enough;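 also: yeast W303a lacking pdr1 and pdr3 grown in galactose medium; growth measured after three days at 30 °C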
# Sa ugtP lethal: growth inhibition of ugtP-null S. aureus, primary screen, RN4220 ugtP deletion, OD600 | growth inhibition, % (no concentration beside the values) | 330,000 compounds, 0.54% hits | 16 h; in the data active = growth inhibition above about 68%;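 also: plate controls were untreated wells for no effect and antibiotic for full effect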
# RN4220 kill: growth inhibition of S. aureus RN4220, primary screen, OD600. AID 1259311, 2017. 330,000 compounds, 0.33% hits. 16 h. inhibition, % (concentration not given with the values); in the data active = inhibition above about 85%;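 also: plate controls were untreated cells for no effect and reference antibiotic for full effect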
# PrP 5UTR inh: inhibition of PrP 5' UTR reporter expression; AID 488862, 2010; inhibition, % (concentration not given with the values); 340,000 compounds, 0.35% hits; cell-based PrP 5' UTR mRNA reporter, plate reader; in the data active = inhibition above about 52%; also: 0 = median of the neutral control wells
# TcdB GH inh: TcdB glycohydrolase inhibitors, primary screen, biochemical, single point, plate reader; Toxin B (Clostridioides difficile), P18177; inhibition, % at 9.99 µM; AID 652162, 2013; 350,000 compounds, 0.24% hits; TcdB glycohydrolase enzymatic assay; in the data active = inhibition above about 10%
# Active calls of the source: *; . = no result shown. The list is not random: actives were taken first. Their share in the collection is about 1.2%.
SMILES,PfHsp40 yeast,Sa ugtP lethal,RN4220 kill,PrP 5UTR inh,TcdB GH inh
COc1ccccc1NS(=O)(=O)c1ccc(C(=O)N2CCCC(C(F)(F)F)C2)cc1 (stereo not drawn),0,-1,8,-20,0
Cc1cccc(N2CCN(C(=O)c3ccc(CS(=O)Cc4cccc(Cl)c4)o3)CC2)c1C (stereo not drawn),7,90*,-1,5,2
Cn1c2ccccc2c(=O)c2ccc(C#CC3(N)CCCCC3)cc21,-1,-16,-25,-11,1
CN(C)CCCN(C(=O)COc1ccc(Cl)cc1)c1nc2cc3c(cc2s1)OCCO3,1,91*,-1,-35,0
O=c1cc(CSc2ccc(Cl)cc2)nc(-c2ccccc2)[nH]1,-1,-5,12,-6,-1
Cc1cc(C(=O)COC(=O)c2ccco2)c(C)n1Cc1ccco1,0,0,5,27,2
COc1c2ccc(C(=O)NCCCCc3ccccc3)cc2nn1C,7,0,2,-18,14*
CCCN1[C@H](C(=O)N(C)C)[C@@H](CO)[C@@H]2Cn3c(ccc(-c4ccc(OC)cc4)c3=O)[C@@H]21,.,.,.,.,1
CCCNC(=O)C[C@H]1CC[C@H]2[C@@H](COC[C@@H](O)CN2C(=O)C2CCOCC2)O1,.,.,.,.,-1
COc1ccc(NC(=O)Nc2cccc3c2O[C@H](CN(C)C(=O)Nc2ccc(OC)cc2)[C@H](C)CN([C@@H](C)CO)C3=O)cc1,.,.,.,.,1
COc1ccc(-c2cc(N)n(S(=O)(=O)c3c(F)c(F)c(F)c(F)c3F)n2)cc1OC,0,95*,98*,-18,0
Cn1c(SCc2ccccc2Cl)nc2ccccc21,2,27,5,-120,.
CNC(=O)N(O)C1N(/N=C/c2cccs2)C(=S)SC1(C)C (stereo not drawn),0,.,.,-6,10*
Cc1ccc(C(C)C)c(OCc2ccc(C(=O)NN=Cc3ccc(O)c(O)c3)cc2)c1,.,100*,58,.,.
O=[N+]([O-])c1ccc(C=Nc2cccc3ccccc23)s1,0,97*,98*,-44,.
COc1ccc(-c2ccc3c(c2)[C@H]2[C@H](CCN2C(=O)C2CC2)[C@@H](CO)N3C)cc1,.,.,.,.,15*
Cc1ccc2c(c1N)C(=O)c1ccccc1C2=O,-3,.,.,-47,1
CCc1cc(-c2n[nH]c(C)c2-c2nc(C)cs2)c(O)cc1OC,.,-22,-5,-23,12*
O=C(O)c1ccc(N=Cc2c(O)ccc3ccccc23)cc1,-1,1,8,-23,0
Cc1cccc(NC(=O)NNC(=O)c2cc3ccccc3cc2O)c1C,-1,.,.,-26,0
C#CCOCCOCCOCCNc1nc(N2CCN(C(=O)CCCCCCCCCCNC(=O)[C@@H](CCSC)n3cc(CCO)nn3)CC2)nc(N2CCN(C(=O)CCCCCCCCCCNC(=O)[C@H](CCC(=O)O)n3cc(CCCCCN)nn3)CC2)n1,1,.,.,-15,.
CCNc1ccc(Br)cc(C(=O)/C=C/c2ccc3c(c2)OCO3)c1=O,37*,-3,-5,-26,.
CCCc1cc(NCc2ccccn2)n2nc(C)c(-c3ccccc3)c2n1,67*,-10,-1,-26,0
O=C(CC1CC1)N1[C@H](CO)[C@@H](c2ccccc2)C12CN(Cc1cc(F)ccc1F)C2,.,.,.,.,-3
CCCCCNCc1ccc(Cl)cc1,-1,5,7,-42,1
SMILES,PfHsp40 yeast,Sa ugtP lethal,RN4220 kill,PrP 5UTR inh,TcdB GH inh
C=CCNC(=O)c1cn(CC)c2cc(N3CCN(C(=O)c4ccco4)CC3)c(F)cc2c1=O,1,98*,94*,-16,0
COc1cccc(-c2nc(=S)c3c(n2Cc2ccco2)CCCC3)c1,3,85*,-3,-22,.
C[C@@H]1CN([C@H](C)CO)C(=O)c2cccc(NS(=O)(=O)c3ccccc3)c2O[C@H]1CN(C)S(=O)(=O)c1cccs1,.,.,.,.,-1
Cc1nc(SCc2nc3ccc(Br)cc3[nH]2)c2oc3ccccc3c2n1,7,25,-4,-28,2
COc1ccc(C2=C(N)c3ccccc3C2=O)cc1,1,9,15,-83,.
CC1(C)Cc2c(sc3ncn4c(=S)[nH]nc4c23)CO1,2,10,4,-18,22*
O=C1NC(=O)/C(=C/c2ccc(O)cc2)S1,0,.,.,-15,27*
CCOC(=O)C1(Cc2cccc(Cl)c2)CCCN(C(=O)c2occc2C)C1 (stereo not drawn),122*,6,10,-9,2
C[C@@H]1CN([C@@H](C)CO)C(=O)c2cc(C#CCN(C)C)cnc2O[C@@H]1CN(C)Cc1ccc2c(c1)OCO2,.,.,.,.,-1
COc1cccc(-c2ccc3n(c2=O)C[C@@H]2[C@@H](CO)[C@H](C(=O)NC4CCCC4)N[C@H]32)c1,.,.,.,.,2
C[C@H]1CN([C@@H](C)CO)C(=O)c2cccc(N(C)C)c2O[C@H]1CN(C)Cc1ccc(C(=O)Nc2ccccc2N)cc1,.,.,.,.,-2
COc1ccc(/C=C/C(=O)c2ccc([N+](=O)[O-])o2)cc1OC,.,.,.,.,1
O=[N+]([O-])c1ccc(Nc2ccccc2)c2nonc12,-1,.,.,0,0
Nn1c(SCc2ccccc2F)nnc1-c1ccccn1,.,10,2,.,14*
Clc1ccccc1CN(Cc1ccco1)Cc1nnnn1C1CCCC1,331*,-18,7,-24,.
CC(=O)Nc1cccc(NC(C)=O)n1,0,11,4,-8,.
Cc1cc(C)c2c(C)[nH]nc2n1,.,8,1,.,0
COC(=O)c1sc(-c2ccc(C(C)(C)C)cc2)cc1NC(=O)COCC(=O)O,33*,0,9,-58,0
CCCc1nc(SCC(=O)Nc2ccc(N3CCOCC3)cc2)c2ccccc2n1,-1,.,.,-4,.
C[C@H](CO)N1C[C@H](C)[C@@H](CN(C)Cc2ccc(F)cc2)Oc2ncc(-c3cccc(C#N)c3)cc2C1=O,.,.,.,.,1
O=c1cc(-c2c(O)c3ccccc3n(Cc3ccccc3)c2=O)[nH][nH]1,155*,4,-1,-17,1
